# Screening results from PubChem BioAssay.
# PP5 inh – PP5 phosphatase inhibitors, primary screen, biochemical, fluorescence | Serine/threonine-protein phosphatase 5 (Homo sapiens), P53041 | purified PP5c, OMFP substrate fluorescence | inhibition, % at 6.7 µM | 320,000 compounds, 0.18% hits;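 active = inhibition above the campaign's mean inhibition across all tested compounds plus 3 SD, cut at about 9.5% in these data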;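 note: 0% = DMSO only and 100% = 100 µM cantharidin control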
# PP1 inh – PP1-alpha phosphatase inhibitors, primary screen, counter-screen for PP5 inhibitor project, biochemical, fluorescence, OMFP substrate, single point; purified PP1alpha; 320,000 compounds, 0.9% hits; inhibition, % at 6.7 µM;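 active = inhibition above the mean inhibition of all tested compounds plus 3 SD, computed separately for each screening campaign, cut at about 15% in these data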
# Target sequence (P62136 whole entry, looked up): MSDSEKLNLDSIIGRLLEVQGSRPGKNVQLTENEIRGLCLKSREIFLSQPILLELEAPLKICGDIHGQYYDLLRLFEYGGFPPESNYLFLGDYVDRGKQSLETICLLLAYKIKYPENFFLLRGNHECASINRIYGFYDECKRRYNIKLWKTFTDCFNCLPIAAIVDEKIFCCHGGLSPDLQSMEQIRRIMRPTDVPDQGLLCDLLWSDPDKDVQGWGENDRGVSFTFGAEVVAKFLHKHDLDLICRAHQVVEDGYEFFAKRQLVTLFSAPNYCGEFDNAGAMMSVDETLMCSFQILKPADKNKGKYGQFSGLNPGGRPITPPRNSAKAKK
# pPAFAH FP inh – pPAFAH enzyme inhibitors, primary screen, biochemical, fluorescence polarization, human; 330,000 compounds, 1.5% hits; recombinant pPAFAH, FP-rhodamine probe fluorescence polarization; Platelet-activating factor acetylhydrolase (Homo sapiens), Q13093; inhibition, % at 3.39 µM;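 active = inhibition above the mean inhibition across the screen plus 3 SD, cut at about 25% in these data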;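 note: inhibitors block binding of the rhodamine activity-based probe so polarization drops; 0% = enzyme with DMSO and 100% = wells lacking pPAFAH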
# PAFAH2 inh – PAFAH2 enzyme inhibitors, primary screen, biochemical, fluorescence polarization, human. recombinant PAFAH2, FP-rhodamine activity probe. inhibition, % at 3.39 µM. 340,000 compounds, 0.99% hits;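 active = inhibition above the mean over all tested compounds plus 3 SD, cut at about 30% in these data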;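 note: inhibitors block probe labeling of enzyme so polarization drops; 0% = enzyme with DMSO and 100% = wells lacking PAFAH2 protein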
# PAFAH1B2 FP inh – PAFAH1B2 enzyme inhibitors, primary screen, biochemical, fluorescence polarization, human. Platelet-activating factor acetylhydrolase IB subunit alpha2 (Homo sapiens), P68402. recombinant PAFAH1B2, FP-rhodamine activity probe. inhibition, % at 3.39 µM. 340,000 compounds, 1.2% hits. AID 492953, 2010;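 active = inhibition above the mean of all tested compounds plus 3 SD, cut at about 24% in these data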;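 note: 0% = enzyme with DMSO and 100% = wells lacking PAFAH1B2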
# Target sequence (P68402 whole entry, looked up): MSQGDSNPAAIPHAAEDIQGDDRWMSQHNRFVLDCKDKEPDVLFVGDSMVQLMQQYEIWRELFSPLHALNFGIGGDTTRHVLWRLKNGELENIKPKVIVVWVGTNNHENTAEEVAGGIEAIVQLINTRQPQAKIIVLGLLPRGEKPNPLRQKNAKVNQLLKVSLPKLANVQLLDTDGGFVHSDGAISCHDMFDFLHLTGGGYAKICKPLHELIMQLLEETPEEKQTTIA
# PAFAH1B3 FP inh – PAFAH1B3 enzyme inhibitors, primary screen, biochemical, fluorescence polarization, human | recombinant PAFAH1B3, FP-rhodamine probe | inhibition, % at 3.39 µM | 340,000 compounds, 0.28% hits;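 active = inhibition above the screen-wide average of all tested compounds plus 3 SD, cut at about 25% in these data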;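 note: 0% = enzyme with DMSO only and 100% = wells lacking PAFAH1B3 protein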
# An asterisk follows results filed as active; . = not tested or not shown. Compounds with a hit are over-represented: about 3.4% of the library has one in this group of screens.
SMILES,PP5 inh,PP1 inh,pPAFAH FP inh,PAFAH2 inh,PAFAH1B2 FP inh,PAFAH1B3 FP inh
COc1ccc(Cl)cc1NC(=O)c1[nH]c(C)c(C(C)=O)c1C,2,17*,0,11,2,3
Nc1c(C(=O)NCC2CCCO2)sc2nc3c(c(-c4ccco4)c12)CC/C3=C\c1ccco1 (stereo not drawn),.,.,.,54*,24*,39*
O=C1/C(=C/c2ccc(N3CCOCC3)o2)SC(=Nc2ccccc2)N1CCc1c[nH]c2ccccc12,5,34*,6,-13,7,4
Cc1cc2oc(C(=O)Nc3nonc3C)c(C)c2cc1Cl,-3,-4,-1,5,8,9
COc1ccccc1NC(=O)c1ccc(NC(=O)COC(=O)C(C)C)cc1,0,-4,-2,-9,1,3
Cc1cc(C)n(C(=O)c2ccc(NC(=O)C3CC3)cc2)n1,1,-2,9,2,4,2
O=C(CSc1nc2ccccc2s1)NCc1cc([N+](=O)[O-])ccc1O,2,-3,11,6,29*,1
O=S(=O)(c1ccc(Cl)cc1)N1CCC(c2nc3ccccc3[nH]2)CC1,2,0,3,11,27*,4
Cc1ccc(-c2nc(C(=O)NCCCN3CCOCC3)cc3c2[nH]c2ccccc23)cc1,8,15*,-7,-6,3,-1
CC(=O)N1CCOc2ccc(S(=O)(=O)NCCc3ccc(C)cc3)cc21,4,-1,10,-2,32*,4
COc1ccc(CNC(=O)CC23CC4CC(CC(C4)C2)C3)cc1,1,3,0,2,9,3
O=S(=O)(O)c1cc(Cl)cc(N=Nc2ccc(O)cc2O)c1O,.,.,.,35*,42*,26*
CCN(Cc1ccccc1)c1ccc(N=Nc2nn(C)c(C)c2[N+](=O)[O-])cc1,4,6,25*,9,62*,7
COc1ccc(-c2[nH]c(-c3ccc(Cl)cc3)nc2SCC(=O)Nc2nccs2)cc1,5,16*,9,-8,1,10
Cc1ccc2c(c1)N(CC(=O)NCCCN1CCCCC1)C(=O)CO2,1,-4,-1,-13,7,0
O=C(O)Cc1ccc(-c2ccccc2-c2ccccc2)cc1,-1,-1,29*,-7,80*,4
Cc1ccc(C(=O)N2CCCC(CCC(=O)N3CCN(c4ccccn4)CC3)C2)s1 (stereo not drawn),0,0,30*,7,1,3
Cc1ccc(Cn2c(=N)c(C(=O)NCc3ccco3)cc3c(=O)n4ccccc4nc32)cc1,5,16*,16,4,-11,-1
CCc1ccc(-c2nn(Cc3ccccc3)cc2/C=C/C(=O)O)cc1,3,-2,1,5,13,0
O=C(NC1CCCCC1)C(c1ccncc1)N(Cc1ccccc1)C(=O)c1ccc(-c2ccccc2)[nH]1 (stereo not drawn),1,16*,2,3,2,1
C#CCOCCOCCOCCNc1nc(N2CCN(C(=O)CCCCCCCCCCNC(=O)[C@H]([C@@H](C)CC)n3cc(CCCCN=C(N)N)nn3)CC2)nc(N2CCN(C(=O)CCCCCCCCCCNC(=O)[C@H](CCCCN)n3cc(C[C@@H](C)CC)nn3)CC2)n1,9,71*,-5,.,.,.
CN(C(=O)CN1C(=O)/C(=C/c2ccccc2F)SC1=S)C1CCS(=O)(=O)C1 (stereo not drawn),-2,-2,-5,2,0,4
CCNc1nc(SC(C(C)=O)C(C)=O)nc(N(C)C)n1,3,-6,1,5,0,13
CN(C)c1ccc(/C=N/N2C(=O)c3ccccc3C2=O)cc1,-2,-6,5,3,7,3
Cn1cccc1/C=N\NC(=O)C1COc2ccc(C(C)(C)C)cc2O1 (stereo not drawn),5,3,19,8,10,4
SMILES,PP5 inh,PP1 inh,pPAFAH FP inh,PAFAH2 inh,PAFAH1B2 FP inh,PAFAH1B3 FP inh
Cc1ccc(S(=O)(=O)C(CCC(=O)c2ccc(Cl)cc2)C(N)=O)cc1 (stereo not drawn),0,-7,-1,10,15,5
CC1CCCCC1NC(=O)CSCC(=O)O (stereo not drawn),1,-4,6,3,2,5
O=C(N/N=C/c1ccc(Cl)cc1)c1cc(-c2cccnc2)nc2ccccc12,2,17*,-8,-5,-7,-5
CCOC(=O)N1CCN(Cc2ccc(O)c3ncccc23)CC1,2,3,1,.,.,.
Cc1cccc(N2C(=O)C(O)=C(C(=O)c3cccs3)C2c2ccc(Cl)cc2)n1 (stereo not drawn),1,17*,-2,6,5,3
Cc1cc(C)n2nc(SCc3cccc(S(=O)(=O)N(C)C)c3)nc2n1,1,-1,2,1,3,3
CCCCC(=O)NC(c1ccccc1OC)c1ccc2cccnc2c1O (stereo not drawn),4,15*,17,14,3,7
Nc1ccc(C(=O)c2ccccc2C(=O)O)cc1Cl,3,2,2,1,2,-6
Cc1ccc(OCC(=O)c2ccc(Cl)s2)c([N+](=O)[O-])n1,7,10,25*,3,5,8
CSc1cccc(NC(=O)c2nnn(CC(=O)Nc3cc(C)cc(C)c3)c2N)c1,-1,16*,1,-2,-1,-3
C=CCNC(=O)c1onc(CSc2ccc(Cl)cc2)c1C(=O)NCC=C,1,1,0,-8,25*,-5
C=CCN(c1ccccc1)S(=O)(=O)c1cccc(C(=O)Nc2nc3ccccc3[nH]2)c1,-3,17*,-5,-2,6,1
O=C(CCN1C(=O)/C(=C/c2ccccc2Cl)SC1=S)NNC(=O)c1cccnc1,-1,-2,0,16,11,4
Cc1cccc(OC(=O)c2cccnc2)c1,2,1,2,4,1,4
O=C(NC(Cc1ccccc1)C(=O)O)/C(=C/c1ccccc1)NC(=O)c1cccc(Br)c1 (stereo not drawn),2,-3,-6,4,-2,4
CCOC(=O)c1ccc2c(c1)n(CC)c(/C=C/N(C)c1ccccc1)[n+]2CC,0,0,2,-5,-2,17
COc1cc2[nH]c(C(=O)NN)c(N)c2cc1OC,3,-7,9,.,.,.
Cc1c(C(=O)OCC2CCCO2)[nH]c2c1C(=O)CC(c1ccco1)C2 (stereo not drawn),-1,3,25*,6,3,2
COc1ccccc1NC(=O)COC(=O)Cc1cccs1,2,0,18,-1,20,6
O=S(=O)(c1ccc2c(c1)CCCN2)N1CCCC1,-1,-5,-2,-1,7,-1
CC(=O)c1sc(-c2ccc(F)cc2)cc1NS(=O)(=O)c1ccc(C)cc1,-2,-2,2,2,-1,1
Oc1oc(-c2cccc3ccccc23)nc1/C=N/c1nccs1,1,6,7,5,-3,0
